In this test the test system is RIVA. Briefly: growth inhibition by drug alone (1 - RLU/untreated control) (fraction); higher = stronger inhibition. The conditions noted are these: 177Lu-lilotomab satetraxetan 0 ug/ml. The procedure:
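RIVA (RI-1) ABC-DLBCL cells were pretreated or not for 18 h with 0.5 ug/ml 177Lu-lilotomab satetraxetan (600 MBq/mg), washed and seeded (3000 cells/well) on 384-well plates pre-printed with the Selleck Cambridge Cancer Compound library. Viability was read by RealTime-Glo luminescence on days 3-6 after seeding. Effect = 1 - RLU/mean RLU of the 48 untreated no-drug control wells per plate; Bliss score = (M-E)/(1-Fa).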

The structures appear in SMILES notation.

Take `NC(=O)c1ccc(-c2nc(-c3ccccn3)c(-c3ccc4c(c3)OCO4)[nH]2)cc1`: the “growth inhibition by drug alone” value is 0.151 (10 nM, time (day): 3); 0.132 (10 nM, time (day): 4); 0.0924 (10 nM, time (day): 5); -0.233 (10 nM, time (day): 6); -0.221 (100 nM, time (day): 3); -0.199 (100 nM, time (day): 4). In addition, the “growth inhibition by drug alone” value (100 nM, time (day): 5) is -0.195 and the “growth inhibition by drug alone” value (100 nM, time (day): 6) is -0.245.
Turning to `O=C(NCCCNc1nc(Nc2cccc(NC(=O)N3CCCC3)c2)ncc1I)c1cccs1`, the “growth inhibition by drug alone” value (10 nM, time (day): 3) was 0.342; the “growth inhibition by drug alone” value (10 nM, time (day): 4) came to 0.272; the “growth inhibition by drug alone” value (10 nM, time (day): 5) came to 0.262; the “growth inhibition by drug alone” value (10 nM, time (day): 6) was 0.207; the “growth inhibition by drug alone” value (100 nM, time (day): 3) turned out to be 0.339; the “growth inhibition by drug alone” value (100 nM, time (day): 4) came out at 0.317. The “growth inhibition by drug alone” value came to 0.346 (100 nM, time (day): 5) and 0.36 (100 nM, time (day): 6).
Take `Cc1cnc(-c2cnc(NCCNc3ccc(C#N)cn3)nc2-c2ccc(Cl)cc2Cl)[nH]1`: the “growth inhibition by drug alone” value is 0.0622 (10 nM, time (day): 3); 0.0911 (10 nM, time (day): 4); 0.0352 (10 nM, time (day): 5); -0.132 (10 nM, time (day): 6); -0.000657 (100 nM, time (day): 3); 0.0178 (100 nM, time (day): 4). Also, the “growth inhibition by drug alone” value reads like this: (100 nM, time (day): 5) -0.0435; (100 nM, time (day): 6) -0.16.
As for `CC[C@H]1OC(=O)[C@H](C)[C@@H](O[C@H]2C[C@@](C)(OC)[C@@H](O)[C@H](C)O2)[C@H](C)[C@@H](O[C@@H]2O[C@H](C)C[C@H](N(C)C)[C@H]2O)[C@](C)(O)C[C@@H](C)CN(C)[C@H](C)[C@@H](O)[C@]1(C)O` [Azithromycin (Zithromax)], the “growth inhibition by drug alone” value (10 nM, time (day): 3) came out at 0.16; the “growth inhibition by drug alone” value (10 nM, time (day): 4) worked out at 0.206; the “growth inhibition by drug alone” value (10 nM, time (day): 5) was determined as 0.16; the “growth inhibition by drug alone” value (10 nM, time (day): 6) is 0.0424; the “growth inhibition by drug alone” value (100 nM, time (day): 3) worked out at 0.0514; the “growth inhibition by drug alone” value (100 nM, time (day): 4) is 0.129. The “growth inhibition by drug alone” value by setting is: (100 nM, time (day): 5) 0.0797; (100 nM, time (day): 6) -0.0131.
In the case of `CCCCCOC(=O)Nc1nc(=O)n([C@@H]2O[C@H](C)[C@@H](O)[C@H]2O)cc1F` [Capecitabine (Xeloda)], the “growth inhibition by drug alone” value was -0.345 (10 nM, time (day): 3); -0.321 (10 nM, time (day): 4); -0.354 (10 nM, time (day): 5); -0.36 (10 nM, time (day): 6); -0.381 (100 nM, time (day): 3); -0.792 (100 nM, time (day): 4). Also, the “growth inhibition by drug alone” value reads like this: (100 nM, time (day): 5) -0.367; (100 nM, time (day): 6) -0.436.

The values are drawn from the supplement of paper PMC6897291.
